These results are taken from PubChem BioAssay (NCI).

Each structure is given as a SMILES string. The panel holds about 83,000 compounds, 20% with a hit somewhere; the sample as a whole holds those more often.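 Activity criterion: percent growth below 10, measured after cells in 96-well plates were exposed to a single compound concentration for 48 hours.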 A number with no mark means an inactive call. Active and inactive are the calls of the source.

Some test systems named below: NCI-H23 lung; NCI-H322M lung; HOP-62 NSCLC; NCI-H460 lung; HOP-92 NSCLC; NCI-H522 lung; A549/ATCC NSCLC; 786-0 renal; COLO 205 colon; NCI-H226 lung.
What all share (experiment): NCI-60 one-dose screen, 48 h (100 = growth as untreated, 0 = no growth, -100 = all killed)
Holding throughout (conditions): 10 µM

Turning to `O=C(Nc1ccc(OCC(=O)c2ccccc2)cc1)Nc1ccc(Cl)c(C(F)(F)F)c1`, the growth was 25.4% in the assay on NCI-H23 lung; 28% with NCI-H322M lung; 27.9% in the assay on HOP-62 NSCLC; 18.4% in the assay on NCI-H460 lung; -14.5% (active) with HOP-92 NSCLC; -31.7% (active) in the assay on NCI-H522 lung. Besides, the growth in the assay on A549/ATCC NSCLC was 25.4%; in the assay with 786-0 renal, 21%; with COLO 205 colon, -3.64% (active).
Turning to `O=C(NC(=S)N1CCN(c2ncnc3c2cnn3-c2ccccc2)CC1)c1ccc(Cl)cc1`, the growth was 55.5% in the assay on NCI-H23 lung; 66.8% with NCI-H322M lung; -2.01% (active) in the assay on HOP-62 NSCLC; 53.3% in the assay on NCI-H460 lung; 14.7% with HOP-92 NSCLC; 38% in the assay on NCI-H522 lung. Further, the growth is 54.3% with A549/ATCC NSCLC, 27.8% in the assay with 786-0 renal and 77.4% with COLO 205 colon.
In the case of `CCCS(=O)(=O)c1oc(-c2ccc(F)cc2)nc1S(=O)(=O)c1ccc(F)cc1`, the growth with NCI-H23 lung is -42.1% (active); with NCI-H322M lung, 89.8%; with HOP-62 NSCLC, 84%; in the assay with NCI-H460 lung it was 61.7%; in the assay with HOP-92 NSCLC, -80.6% (active); in the assay with NCI-H522 lung it was -92.9% (active). Further, the values for the growth in the assay with A549/ATCC NSCLC, with 786-0 renal and in the assay with COLO 205 colon were 82.5%, -52.2% (active) and -92.1% (active), respectively.
With `O=C(CSc1nnc(-c2c[nH]c3ccccc23)n1-c1ccccc1)c1ccc(Cl)cc1`, the growth was 40.8% in the assay with NCI-H23 lung; 58.7% in the assay on NCI-H322M lung; 60.1% in the assay on NCI-H460 lung; 65% in the assay with HOP-92 NSCLC; 67% in the assay with NCI-H522 lung; 37.5% in the assay with A549/ATCC NSCLC. Moreover, the growth with 786-0 renal is 44.9%; in the assay on COLO 205 colon, 42.6%.
For the compound `Cc1noc2c(Cc3ccccc3)nn(CC(=O)N/N=C/c3ccc(F)cc3)c(=O)c12`, the growth with NCI-H226 lung is 29%; with NCI-H322M lung, 84.6%; with HOP-62 NSCLC, 14.7%; with NCI-H460 lung, 28.9%; with HOP-92 NSCLC, -12.7% (active); in the assay on NCI-H522 lung, 85.8%. Also, the growth was 45.3% with A549/ATCC NSCLC, -2.13% (active) in the assay on 786-0 renal and 72.5% in the assay with COLO 205 colon.
For `CO[C@@H]1CSS[C@H]1Cn1nc(-c2ccc(Oc3ccccc3)cc2)c2c(N)ncnc21`, the growth in the assay on NCI-H226 lung is 24.7%; with NCI-H322M lung, 76.4%; with HOP-62 NSCLC, 111%; in the assay with NCI-H460 lung it was 77.4%; in the assay with HOP-92 NSCLC, 57.9%; with NCI-H522 lung it was 17.3%. The growth in the assay on A549/ATCC NSCLC is 45.7%; in the assay on 786-0 renal, 55.3%; in the assay with COLO 205 colon, 61.8%.
Consider `O=C(CSc1nnc(-c2c[nH]c3ccccc23)n1-c1ccccc1)Nc1ccc(C(=O)/C=C/c2cccc([N+](=O)[O-])c2)cc1`, for which the growth in the assay on NCI-H226 lung is 72.7%; in the assay with NCI-H322M lung it was 100%; in the assay with HOP-62 NSCLC, 98.2%; with NCI-H460 lung, 99.2%; with HOP-92 NSCLC, 104%; in the assay on NCI-H522 lung, 82.1%. Also, the growth is 97.2% with A549/ATCC NSCLC, 101% in the assay on 786-0 renal and 119% in the assay with COLO 205 colon.
Consider `Cc1cc(=O)oc2cc(OCCCCOc3ccc(/C=C/C(=O)Nc4ccccc4[N+](=O)[O-])cc3)ccc12`, for which the growth is 127% in the assay on NCI-H226 lung; 99.6% in the assay on NCI-H322M lung; 109% in the assay on HOP-62 NSCLC; 119% with NCI-H460 lung; 130% in the assay on HOP-92 NSCLC; 105% with NCI-H522 lung. The growth in the assay on A549/ATCC NSCLC was 106%; in the assay on 786-0 renal it was 111%.
On to `COC(=O)CC1CC1C1Cc2c(nc(N(C)S(C)(=O)=O)nc2C(C)C)-c2ccc(F)cc21` (stereo unspecified), for which the growth is 78.8% in the assay with NCI-H226 lung; 96.8% in the assay with NCI-H322M lung; 109% in the assay with HOP-62 NSCLC; 94.6% in the assay with NCI-H460 lung; 84% in the assay on HOP-92 NSCLC; 55.6% in the assay on NCI-H522 lung. Moreover, the growth in the assay with A549/ATCC NSCLC is 92.3%; in the assay with 786-0 renal it was 86%; in the assay with COLO 205 colon, 90.8%.
Regarding `COc1cccc(/C=C2\N=C(C)N(CCc3ccc(S(N)(=O)=O)cc3)C2=O)c1`, the growth in the assay on NCI-H226 lung was 104%; with NCI-H322M lung it was 96.5%; in the assay with HOP-62 NSCLC, 93.5%; with NCI-H460 lung, 105%; in the assay with HOP-92 NSCLC it was 92.8%; in the assay with NCI-H522 lung, 94.5%. For the same compound, the growth with A549/ATCC NSCLC is 101%; with 786-0 renal it was 90.4%; in the assay with COLO 205 colon it was 131%.
As for `COc1ccc2[nH]c(O)c(N=NC(=O)COc3ccc(NC(=O)Nc4ccc(Cl)cc4)cc3)c2c1`, the growth in the assay on NCI-H226 lung was -38.5% (active); in the assay on NCI-H322M lung, 67.8%; with HOP-62 NSCLC, -41.1% (active); in the assay on NCI-H460 lung, -48.6% (active); in the assay on HOP-92 NSCLC, -32.5% (active); with NCI-H522 lung it was 26.7%. Besides, the growth was 29.4% in the assay with A549/ATCC NSCLC, 21.4% in the assay on 786-0 renal and -1.56% (active) in the assay with COLO 205 colon.
As for `Cc1cc(=O)oc2cc(OCCCCOc3ccc(/C=C/C(=O)Nc4ccc(F)c(Cl)c4)cc3)ccc12`, the growth in the assay on NCI-H322M lung was 93.4%; with HOP-62 NSCLC, 108%; with NCI-H460 lung, 86.7%; in the assay with HOP-92 NSCLC it was 115%; in the assay on NCI-H522 lung, 94.6%; with A549/ATCC NSCLC it was 79.7%. Also, the growth in the assay with 786-0 renal is 94.9%; in the assay on COLO 205 colon it was 115%.
Consider `CC(C)NC(=O)c1cc(-c2ccc(NC(=O)Nc3ccc(N4CCN(C)CC4)c(C(F)(F)F)c3)cc2)nc2cccnc12`, for which the growth in the assay with NCI-H226 lung is -69.1% (active); with NCI-H322M lung, -90.6% (active); in the assay on HOP-62 NSCLC, -88.4% (active); in the assay on NCI-H460 lung it was -61.7% (active); with HOP-92 NSCLC it was -74.8% (active); in the assay with NCI-H522 lung, -90.8% (active). In addition, the growth was -78.9% (active) with A549/ATCC NSCLC, -93.8% (active) in the assay on 786-0 renal and -81.1% (active) in the assay with COLO 205 colon.
On to `O=C(c1ccc(O)cc1)C1[C@H](c2ccc(Br)cc2)[C@@H](c2ccccc2)NC12C(=O)Nc1ccc(Br)cc12` (stereo partly specified), for which the growth is -34.5% (active) in the assay on NCI-H226 lung; 10.4% in the assay with NCI-H322M lung; -36.2% (active) with HOP-62 NSCLC; 6.63% (active) in the assay with NCI-H460 lung; -21.3% (active) in the assay on HOP-92 NSCLC; -41.6% (active) with NCI-H522 lung. Besides, the growth in the assay with A549/ATCC NSCLC is 13.4%; in the assay on 786-0 renal, -5.43% (active).
In the case of `CCCn1c(=O)c2[nH]c(-c3ccc(OCc4nc5ccc(C)cc5[nH]4)cc3)nc2n(CCC)c1=O`, the growth with NCI-H226 lung is -55% (active); in the assay with NCI-H322M lung, 40.3%; in the assay on HOP-62 NSCLC it was -17.3% (active); with NCI-H460 lung, 13%; with HOP-92 NSCLC, -43.2% (active); with NCI-H522 lung it was 36.7%. Further, the growth in the assay with A549/ATCC NSCLC is 62.7%; in the assay on 786-0 renal, -75.2% (active); in the assay with COLO 205 colon it was 91.3%.
As to `O=C1Nc2cc(Cl)ccc2/C1=C/c1cccc(OCc2ccccc2)c1`, the growth in the assay on NCI-H322M lung was 29.5%; with HOP-62 NSCLC, 0.755% (active); in the assay with NCI-H460 lung, 3.73% (active); with HOP-92 NSCLC, -6.89% (active); in the assay with NCI-H522 lung it was -63% (active); with A549/ATCC NSCLC, 5.95% (active). In addition, the growth in the assay with 786-0 renal is -12% (active); with COLO 205 colon, -22.8% (active).
Turning to `C/C(=N\NC(N)=S)c1ccc(Nc2nc(SC(C)C)nc(-c3ccccc3)c2C#N)cc1`, the growth was 27.5% with NCI-H226 lung; 74.3% with NCI-H322M lung; 34.4% in the assay on HOP-62 NSCLC; 41.7% with NCI-H460 lung; -11.1% (active) in the assay with HOP-92 NSCLC; 78% in the assay on NCI-H522 lung. Further, the growth in the assay on A549/ATCC NSCLC was 53.7%; with 786-0 renal, 18.2%; with COLO 205 colon, 92.5%.
With `COC1=C[C@@]23CCC(=O)N2CCc2cc4c(cc2[C@H]3[C@H]1OC(=O)C(C)(C)O)OCO4`, the growth with NCI-H226 lung is 93.2%; with NCI-H322M lung it was 101%; in the assay on HOP-62 NSCLC, 89.2%; with NCI-H460 lung, 115%; with HOP-92 NSCLC it was 92%; in the assay with NCI-H522 lung it was 95.6%. Besides, the growth was 102% with A549/ATCC NSCLC, 95.7% with 786-0 renal and 120% with COLO 205 colon.
Regarding `Cc1ccc(C(=O)NCCCNc2nc(Nc3ccc(N4CCN(C)CC4)cc3)nc3ccsc23)cc1`, the growth is 68.7% in the assay with NCI-H226 lung; 64.3% in the assay with NCI-H322M lung; 73.7% with HOP-62 NSCLC; 49.2% with NCI-H460 lung; 27.1% with HOP-92 NSCLC; 73.2% in the assay with NCI-H522 lung. For the same compound, the growth in the assay on A549/ATCC NSCLC is 54.5%; with 786-0 renal it was -11.6% (active); in the assay on COLO 205 colon it was 32.7%.
